# From the supplement of paper PMC10849652
# The full data set covers some 7,900 targets. This sample favours those with a hit. About 0.6% of all pairs of compound and target were hits. Values without a mark were called inactive.
# What was measured:
# Assay in all cases: log2 fold change, soluble protein after heating vs DMSO (PISA); higher = thermal stabilisation; K562 cells, 10 uM, 30 min; active = over 0.2 and 3.5 SD of the protein, either way, in both replicates (recomputed)
# [1] = compound: NC(=O)Nc1cc(-c2cccc(F)c2)sc1C(=O)N[C@H]1CCCNC1
# In short: (§1)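 K562 cells at 2×10^6 cells/mL were given 10 μM compound for 30 min. Aliquots then went through 3 min of heating across 48°C-58°C, were pooled, and were extracted in PBS with 0.5% NP-40 at 4°C, and the supernatant after 21,000xg for 90 min was quantified by TMTpro 16plex LC-MS/MS with channel sums equalised. Thermal stability relative to control samples, from duplicates, is given as log2 fold change.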
# [2] = compound: NC(=O)c1cnc(N[C@@H]2CCCC[C@@H]2N)nc1Nc1cccc(-n2nccn2)c1
# In short: as §1
# [3] = compound: NC1(c2ccc(-c3nc4ccn5c(=O)[nH]nc5c4cc3-c3ccccc3)cc2)CCC1
# In short: as §1
# [4] = compound: NCC(=O)Nc1ccc(-n2nc(C(F)(F)F)cc2-c2ccc3c(ccc4ccccc43)c2)cc1
# In short: as §1
# entinostat = compound: Nc1ccccc1NC(=O)c1ccc(CNC(=O)OCc2cccnc2)cc1 [entinostat]
# In short: as §1
# vorinostat = compound: O=C(CCCCCCC(=O)Nc1ccccc1)NO [vorinostat]
# In short: as §1
# citarinostat = compound: O=C(CCCCCCNC(=O)c1cnc(N(c2ccccc2)c2ccccc2Cl)nc1)NO [citarinostat]
# In short: as §1
# silmitasertib = compound: O=C(O)c1ccc2c(c1)nc(Nc1cccc(Cl)c1)c1ccncc12 [silmitasertib]
# In short: as §1
# [5] = compound: O=C1NC(=O)C(c2cnc3ccccn23)=C1c1cn2c3c(cc(F)cc13)CN(C(=O)N1CCCCC1)CC2
# In short: as §1
# [6] = compound: c1cc(OCCN2CCCCC2)cc(-c2n[nH]c3ccc(-c4nnc[nH]4)cc23)c1
# In short: as §1
# entospletinib = compound: c1cn2cc(-c3ccc4cn[nH]c4c3)nc(Nc3ccc(N4CCOCC4)cc3)c2n1 [entospletinib]
# In short: as §1
# UniProt O60749, sequence (O60749 whole entry, looked up): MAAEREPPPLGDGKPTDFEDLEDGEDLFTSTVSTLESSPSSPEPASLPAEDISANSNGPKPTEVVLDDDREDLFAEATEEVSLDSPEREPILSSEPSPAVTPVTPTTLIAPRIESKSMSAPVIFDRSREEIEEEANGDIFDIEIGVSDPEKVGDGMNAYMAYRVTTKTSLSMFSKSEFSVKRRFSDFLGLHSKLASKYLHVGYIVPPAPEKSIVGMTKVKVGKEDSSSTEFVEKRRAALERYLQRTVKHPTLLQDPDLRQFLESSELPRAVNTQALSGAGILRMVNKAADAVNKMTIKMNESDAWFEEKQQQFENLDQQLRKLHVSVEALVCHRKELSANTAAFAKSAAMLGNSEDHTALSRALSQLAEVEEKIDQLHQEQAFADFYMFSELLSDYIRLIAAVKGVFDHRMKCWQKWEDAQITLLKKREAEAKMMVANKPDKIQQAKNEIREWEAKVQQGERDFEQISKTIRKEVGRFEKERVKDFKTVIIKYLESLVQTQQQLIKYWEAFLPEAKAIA
# UniProt Q8WVK2, sequence (Q8WVK2 whole entry, looked up): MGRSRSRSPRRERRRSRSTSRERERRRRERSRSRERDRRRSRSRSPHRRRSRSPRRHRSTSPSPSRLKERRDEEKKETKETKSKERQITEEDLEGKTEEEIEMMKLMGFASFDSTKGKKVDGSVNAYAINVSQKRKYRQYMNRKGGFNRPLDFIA
# UniProt Q5JUR7, sequence (Q5JUR7 whole entry, looked up): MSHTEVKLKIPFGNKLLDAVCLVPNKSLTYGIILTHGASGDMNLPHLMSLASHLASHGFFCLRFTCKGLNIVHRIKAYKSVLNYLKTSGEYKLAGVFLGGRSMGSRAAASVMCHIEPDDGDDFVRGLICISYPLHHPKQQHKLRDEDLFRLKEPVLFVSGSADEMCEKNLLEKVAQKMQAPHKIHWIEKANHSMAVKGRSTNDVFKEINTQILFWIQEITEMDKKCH
# UniProt Q96QD8, sequence (Q96QD8 whole entry, looked up): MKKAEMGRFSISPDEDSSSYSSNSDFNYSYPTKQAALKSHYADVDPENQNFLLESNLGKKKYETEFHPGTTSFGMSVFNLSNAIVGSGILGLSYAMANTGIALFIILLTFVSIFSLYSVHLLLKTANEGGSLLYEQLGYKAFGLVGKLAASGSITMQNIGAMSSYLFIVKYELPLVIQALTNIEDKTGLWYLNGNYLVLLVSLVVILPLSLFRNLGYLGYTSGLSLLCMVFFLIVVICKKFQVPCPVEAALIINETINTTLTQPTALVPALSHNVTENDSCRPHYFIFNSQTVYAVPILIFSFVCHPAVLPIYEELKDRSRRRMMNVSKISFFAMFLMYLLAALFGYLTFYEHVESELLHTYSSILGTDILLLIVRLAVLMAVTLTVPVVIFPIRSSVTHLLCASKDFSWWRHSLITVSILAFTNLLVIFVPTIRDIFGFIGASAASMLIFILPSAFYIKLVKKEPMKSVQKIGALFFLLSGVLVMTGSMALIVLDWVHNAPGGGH
# UniProt Q93075, sequence (Q93075 whole entry, looked up): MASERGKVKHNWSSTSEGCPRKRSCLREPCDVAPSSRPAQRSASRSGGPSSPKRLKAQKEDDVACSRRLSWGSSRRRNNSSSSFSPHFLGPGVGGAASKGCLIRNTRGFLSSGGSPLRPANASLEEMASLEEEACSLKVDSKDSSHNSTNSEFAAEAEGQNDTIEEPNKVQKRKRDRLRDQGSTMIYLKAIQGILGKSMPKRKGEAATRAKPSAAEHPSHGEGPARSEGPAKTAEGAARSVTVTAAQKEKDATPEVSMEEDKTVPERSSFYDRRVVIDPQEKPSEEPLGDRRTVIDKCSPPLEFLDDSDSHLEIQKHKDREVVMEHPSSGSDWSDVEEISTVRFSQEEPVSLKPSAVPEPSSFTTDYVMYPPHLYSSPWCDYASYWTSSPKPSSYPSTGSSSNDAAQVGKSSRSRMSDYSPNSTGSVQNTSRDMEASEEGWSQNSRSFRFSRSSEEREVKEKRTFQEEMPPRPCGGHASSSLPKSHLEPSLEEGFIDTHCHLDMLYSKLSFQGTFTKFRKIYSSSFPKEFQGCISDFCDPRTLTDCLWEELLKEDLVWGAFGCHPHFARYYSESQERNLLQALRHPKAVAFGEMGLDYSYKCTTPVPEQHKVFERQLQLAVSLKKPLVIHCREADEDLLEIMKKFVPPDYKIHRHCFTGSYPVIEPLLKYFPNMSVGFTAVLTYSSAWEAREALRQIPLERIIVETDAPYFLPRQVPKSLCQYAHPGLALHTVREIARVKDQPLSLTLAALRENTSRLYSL
# UniProt Q9H5L6, sequence (Q9H5L6 whole entry, looked up): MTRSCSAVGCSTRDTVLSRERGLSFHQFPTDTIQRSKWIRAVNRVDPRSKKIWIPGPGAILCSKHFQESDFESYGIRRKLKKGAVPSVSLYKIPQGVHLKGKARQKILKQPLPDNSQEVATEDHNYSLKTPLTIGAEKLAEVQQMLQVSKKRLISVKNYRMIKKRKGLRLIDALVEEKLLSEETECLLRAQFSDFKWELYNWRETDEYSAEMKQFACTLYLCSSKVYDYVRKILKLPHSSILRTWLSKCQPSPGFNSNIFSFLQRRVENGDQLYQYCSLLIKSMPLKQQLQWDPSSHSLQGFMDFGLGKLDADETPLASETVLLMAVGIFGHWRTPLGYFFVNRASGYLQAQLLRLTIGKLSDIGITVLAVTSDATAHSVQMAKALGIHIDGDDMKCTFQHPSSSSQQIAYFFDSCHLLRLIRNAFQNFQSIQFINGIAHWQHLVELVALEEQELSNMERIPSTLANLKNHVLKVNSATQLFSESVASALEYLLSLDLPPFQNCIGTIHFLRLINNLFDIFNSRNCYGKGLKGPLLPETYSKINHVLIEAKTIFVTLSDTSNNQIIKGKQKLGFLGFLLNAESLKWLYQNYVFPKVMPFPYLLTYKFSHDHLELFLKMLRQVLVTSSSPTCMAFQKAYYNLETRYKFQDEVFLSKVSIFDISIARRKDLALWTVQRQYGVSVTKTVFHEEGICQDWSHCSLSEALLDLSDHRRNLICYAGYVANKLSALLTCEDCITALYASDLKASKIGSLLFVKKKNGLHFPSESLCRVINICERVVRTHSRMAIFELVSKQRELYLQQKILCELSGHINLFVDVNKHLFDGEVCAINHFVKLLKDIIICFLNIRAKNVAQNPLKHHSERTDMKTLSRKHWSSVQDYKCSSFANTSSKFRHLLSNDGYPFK
# UniProt Q9NXE4, sequence (Q9NXE4 whole entry, looked up): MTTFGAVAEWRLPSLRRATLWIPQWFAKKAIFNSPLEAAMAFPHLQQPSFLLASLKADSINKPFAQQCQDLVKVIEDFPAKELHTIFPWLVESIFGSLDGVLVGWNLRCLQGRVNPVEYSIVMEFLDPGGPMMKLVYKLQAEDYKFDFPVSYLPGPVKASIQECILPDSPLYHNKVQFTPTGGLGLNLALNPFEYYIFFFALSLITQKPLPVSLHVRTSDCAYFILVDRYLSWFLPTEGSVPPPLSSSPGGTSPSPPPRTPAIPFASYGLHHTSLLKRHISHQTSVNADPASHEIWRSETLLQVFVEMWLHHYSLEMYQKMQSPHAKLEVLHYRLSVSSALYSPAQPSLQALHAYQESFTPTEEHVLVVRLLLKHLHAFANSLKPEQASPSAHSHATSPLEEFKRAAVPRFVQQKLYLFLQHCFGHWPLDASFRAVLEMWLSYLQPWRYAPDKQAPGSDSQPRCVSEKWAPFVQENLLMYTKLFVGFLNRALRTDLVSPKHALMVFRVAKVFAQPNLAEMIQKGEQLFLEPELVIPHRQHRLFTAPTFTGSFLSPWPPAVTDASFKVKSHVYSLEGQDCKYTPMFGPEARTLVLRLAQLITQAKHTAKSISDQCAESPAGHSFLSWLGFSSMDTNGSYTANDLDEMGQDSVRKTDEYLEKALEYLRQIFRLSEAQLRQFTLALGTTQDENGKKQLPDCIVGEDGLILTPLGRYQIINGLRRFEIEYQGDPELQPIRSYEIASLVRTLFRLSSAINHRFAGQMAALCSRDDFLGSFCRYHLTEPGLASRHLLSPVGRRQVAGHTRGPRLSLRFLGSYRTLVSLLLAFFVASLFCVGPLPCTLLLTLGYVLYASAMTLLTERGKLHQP
# UniProt P55061, sequence (P55061 whole entry, looked up): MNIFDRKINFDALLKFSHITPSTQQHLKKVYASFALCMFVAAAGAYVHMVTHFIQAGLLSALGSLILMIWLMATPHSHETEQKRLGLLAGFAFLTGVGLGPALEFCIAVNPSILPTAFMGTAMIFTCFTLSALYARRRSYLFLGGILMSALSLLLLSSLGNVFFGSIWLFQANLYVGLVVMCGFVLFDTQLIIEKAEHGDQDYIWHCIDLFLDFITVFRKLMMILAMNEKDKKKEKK
# UniProt Q9NS93, sequence (Q9NS93 whole entry, looked up): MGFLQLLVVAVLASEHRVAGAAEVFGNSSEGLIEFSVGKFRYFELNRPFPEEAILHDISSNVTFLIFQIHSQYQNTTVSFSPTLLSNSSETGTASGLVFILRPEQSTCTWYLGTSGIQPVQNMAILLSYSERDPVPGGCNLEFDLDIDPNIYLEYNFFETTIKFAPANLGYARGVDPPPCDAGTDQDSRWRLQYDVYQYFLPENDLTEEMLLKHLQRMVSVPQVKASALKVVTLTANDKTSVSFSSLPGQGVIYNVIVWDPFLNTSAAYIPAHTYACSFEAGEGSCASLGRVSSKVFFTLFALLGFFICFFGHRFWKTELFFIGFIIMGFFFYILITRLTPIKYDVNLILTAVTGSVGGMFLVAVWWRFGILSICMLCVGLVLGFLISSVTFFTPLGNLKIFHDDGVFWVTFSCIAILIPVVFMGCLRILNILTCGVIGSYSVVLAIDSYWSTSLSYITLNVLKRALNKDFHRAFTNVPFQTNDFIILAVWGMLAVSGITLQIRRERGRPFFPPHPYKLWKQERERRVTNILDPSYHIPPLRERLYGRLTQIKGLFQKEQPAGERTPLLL
# UniProt Q9P016, sequence (Q9P016 whole entry, looked up): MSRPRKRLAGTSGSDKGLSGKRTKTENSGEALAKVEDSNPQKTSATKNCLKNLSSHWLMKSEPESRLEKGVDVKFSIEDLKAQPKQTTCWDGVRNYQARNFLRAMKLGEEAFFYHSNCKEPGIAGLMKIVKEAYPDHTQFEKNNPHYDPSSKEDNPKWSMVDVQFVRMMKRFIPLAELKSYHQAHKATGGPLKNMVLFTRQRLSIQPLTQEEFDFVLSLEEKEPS
Target,log2 fold change [1],log2 fold change [2],log2 fold change [3],log2 fold change [4],log2 fold change (entinostat),log2 fold change (vorinostat),log2 fold change (citarinostat),log2 fold change (silmitasertib),log2 fold change [5],log2 fold change [6],log2 fold change (entospletinib)
STX17 (UniProt P56962),0.027,-0.073,-0.096,0.126,-0.001,-0.02,0.254,0.087,-0.026,-0.059,-0.071
THYN1 (UniProt Q9P016),0,-0.011,-0.048,-0.103,-0.004,0.011,0.008,-0.011,-0.022,-0.034,0.011
SRSF2 (UniProt Q01130),-0.056,0.04,0.139,-0.006,-0.067,-0.057,-0.04,-0.062,0.059,-0.081,0.071
SLC27A2 (UniProt O14975),-0.068,-0.091,0.007,-0.047,-0.023,-0.053,0.059,0.083,0.247,-0.035,0.063
TK1 (UniProt K7ERV3),-0.127,-0.054,-0.005,0.022,-0.071,-0.003,–,-0.039,-0.116,–,–
STXBP5 (UniProt Q5T5C0),0.006,-0.022,-0.145,-0.033,-0.011,0.004,0.024,0.041,-0.04,-0.003,0.01
SRPRA (UniProt P08240),-0.03,0.017,-0.049,-0.045,0.02,0.033,0,0.021,0.008,0.015,-0.052
SNRNP27 (UniProt Q8WVK2),0.022,-0.015,-0.034,-0.043,-0.024,-0.008,-0.003,0.06,0.038,-0.025,0.025
TMBIM6 isoform 2 (UniProt P55061),0.027,-0.119,0.189,-0.015,0.044,–,0.05,-0.206,-0.089,-0.067,-0.038
SRP68 (UniProt Q9UHB9),-0.068,-0.08,-0.094,-0.035,0.101,0.08,0.095,0.08,0.096,-0.062,0.091
SLC38A9 (UniProt Q8NBW4),-0.129,0.009,-0.113,-0.025,0.034,0.007,0.004,0.035,-0.044,-0.043,0.019
TECR (UniProt Q9NZ01),0,-0.071,-0.087,-0.048,0.042,0.064,0.07,0.025,-0.07,-0.056,-0.018
TEX30 (UniProt Q5JUR7),–,-0.101,-0.097,-0.1,–,0.121,–,0.073,-0.04,–,–
SLC35A1 (UniProt P78382),-0.05,-0.015,-0.069,0.1,-0.065,–,0.047,0.021,0.028,-0.106,-0.142
SNRK (UniProt Q9NRH2),-0.19,–,–,–,-0.046,–,0.26,–,–,0.325,-0.27
SPAG9 isoform 4 (UniProt O60271),-0.101,-0.164,-0.09,-0.199,0.034,–,-0.048,0.014,–,-0.017,0.003
SPIRE1 (UniProt Q08AE8),–,-0.025,0.063,-0.04,–,-0.035,0.022,-0.008,0.224,0.023,-0.085
TC2N (UniProt Q8N9U0),–,0.015,-0.067,-0.13,–,–,–,-0.186,–,–,–
TCOF1 isoform 6 (UniProt Q13428),0.281,–,-0.07,0.077,0.23,–,0.18,0.028,–,-0.042,-0.006
TATDN2 (UniProt Q93075),-0.115,0.003,–,-0.126,0.009,0.004,-0.52 (active),–,0.067,0.06,-0.046
SLC9A6 isoform 3 (UniProt Q92581),–,0.009,–,–,–,–,-0.066,–,–,0.172,0.052
SLC27A1 (UniProt Q6PCB7),0.026,-0.012,-0.016,0.038,-0.013,–,–,-0.039,0.014,–,–
TAOK2 (UniProt Q9UL54),–,–,-0.01,–,–,0.081,0.056,-0.009,0.184,0.12,-0.038
SRFBP1 (UniProt Q8NEF9),0.038,0.198,0.211,–,-0.071,0.009,0,0.054,0.122,0.116,-0.082
SOX5 (UniProt P35711),0.035,-0.064,-0.015,0.03,-0.129,–,–,0.018,–,–,–

Target,log2 fold change [1],log2 fold change [2],log2 fold change [3],log2 fold change [4],log2 fold change (entinostat),log2 fold change (vorinostat),log2 fold change (citarinostat),log2 fold change (silmitasertib),log2 fold change [5],log2 fold change [6],log2 fold change (entospletinib)
SLC46A1 (UniProt Q96NT5),–,-0.143,–,0.137,–,-0.005,-0.061,–,–,0.01,0.078
SLC8B1 (UniProt Q6J4K2),–,-0.078,–,0.034,–,-0.031,–,–,–,–,–
TCOF1 isoform 3 (UniProt Q13428),0.283,–,–,–,0.008,0.205,0.105,–,0.067,-0.146,0.399
THAP9 (UniProt Q9H5L6),–,0.021,0.024,–,–,–,–,0.049,–,–,–
SYK (UniProt P43405),–,–,–,-0.029,–,–,-0.029,–,0.075,-0.123,0.015
TBP (UniProt P20226),–,0.095,0.015,0.033,–,–,0.013,0.183,-0.025,-0.041,0.012
SLC35B1 isoform 2 (UniProt P78383),-0.054,–,-0.029,-0.057,0.041,–,-0.052,0.261,0.138,-0.327,-0.154
TAF6L (UniProt Q9Y6J9),-0.038,-0.067,-0.061,–,0.033,0.248,–,0.303,–,–,–
SMARCB1 (UniProt Q12824),-0.023,–,–,-0.261,-0.005,-0.158,-0.171,–,–,-0.103,0.887 (active)
TM7SF3 (UniProt Q9NS93),0.091,0.048,-0.359 (active),–,0.076,–,0.179,0.066,–,0.084,-0.081
SRCAP (UniProt Q6ZRS2),-0.079,–,0.001,-0.041,0.077,-0.039,0.014,-0.022,–,0.001,0.029
SREBF1 isoform 4 (UniProt P36956),–,–,-0.565 (active),–,–,–,0.095,0.01,0.057,0.007,0.015
SSB (UniProt E7ERC4),–,–,-0.168,-0.065,–,-0.176,–,0.022,–,–,–
SMPD4 isoform 2 (UniProt Q9NXE4),–,-0.1,0.014,-0.03,–,0.216,–,-0.058,–,–,–
SLC39A1 (UniProt Q9NY26),–,–,–,–,–,0.181,–,–,–,–,–
TENT5C (UniProt Q5VWP2),-0.095,–,0.006,-0.32,0.035,-0.104,0.144,-0.038,–,-0.133,0.019
SSBP4 (UniProt U3KPY3),–,–,-0.014,0.016,–,–,–,0.133,–,–,–
SUPT5H isoform 2 (UniProt O00267),–,–,–,-0.046,–,–,–,–,–,–,–
TM7SF2 (UniProt O76062),0.057,–,–,-0.276,0.119,–,–,–,–,–,–
SSBP4 (UniProt Q9BWG4),0.177,0.041,-0.024,–,-0.084,-0.107,0.018,-0.008,–,-0.093,0.119
SP2 (UniProt Q02086),0.164,-0.144,–,–,-0.018,–,-0.063,–,–,-0.293,0.07
SNX2 isoform 2 (UniProt O60749),0.043,-0.004,–,-0.264,0.088,–,0.065,–,-0.183,-0.1,-0.255
SLC38A2 (UniProt Q96QD8),-0.023,-0.046,-0.037,-0.12,0.018,–,0.025,0.054,0.014,-0.088,-0.02
TANGO6 (UniProt Q9C0B7),-0.007,-0.002,-0.167,–,0.035,–,-0.071,0.084,0.017,-0.089,-0.089
TBC1D2 (UniProt Q9BYX2),–,-0.078,-0.181,–,–,-0.022,-0.026,0.26,0.058,-0.202,-0.015
